Here are results for 15 molecules from PubChem BioAssay AID602410 (Johns Hopkins Ion Channel Center, 2012).

The campaign covered roughly 340,000 compounds. About 2,800 (0.82%) were called active.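 Rule for the calls: active = B-score under library mean minus 4 SD, starting fluorescence ratio at most library mean plus 5 SD; inactive = the rest.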 What follows is part of a selection rich in actives, with near analogues and random picks from the rest.

Sequence of Potassium channel subfamily K member 3 (Homo sapiens) (O14649 whole entry, looked up): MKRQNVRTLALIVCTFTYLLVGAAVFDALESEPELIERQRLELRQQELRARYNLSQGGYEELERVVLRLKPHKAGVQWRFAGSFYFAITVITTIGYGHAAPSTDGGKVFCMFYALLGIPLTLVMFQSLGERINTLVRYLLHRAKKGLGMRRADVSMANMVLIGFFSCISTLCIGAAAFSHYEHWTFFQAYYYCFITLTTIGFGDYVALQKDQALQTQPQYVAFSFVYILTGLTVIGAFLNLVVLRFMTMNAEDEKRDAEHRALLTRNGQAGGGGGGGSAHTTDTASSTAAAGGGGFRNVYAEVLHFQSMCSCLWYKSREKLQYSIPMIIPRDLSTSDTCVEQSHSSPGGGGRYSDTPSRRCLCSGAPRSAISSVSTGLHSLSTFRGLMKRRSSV

This experiment has as its target Potassium channel subfamily K member 3 (Homo sapiens) (UniProt O14649). Kind of experiment: blockers of TASK1 two-pore potassium channel – CHO cells, FluxOR thallium flux, B-score, primary screen (AID 602410).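 For B-score: more negative B-score means stronger inhibition of thallium flux through KCNK3.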 The settings on record: CHO-KCNK3 thallium flux, FluxOR fluorescence, at 10 µM; stronger effect = lower value.
Consider `CCCCCCN=C(CC)c1c(O)n(CCCC)c(=O)[nH]c1=O`, for which the B-score is -9.07 (active).

`CCOC(=O)C(O)(c1ccc(N=Cc2ccccc2O)c(C)c1)C(F)(F)F` (stereo not given): the B-score result is “inactive”.

In the case of `COc1ccc(C(=O)C2CCCN(Cc3ccc(C)s3)C2)cc1OC` (stereo not given), the B-score entry is “inactive”.

As to `CCC(=NCCCO)c1c(O)n(-c2ccc(OC)cc2)c(=O)[nH]c1=O`, the B-score entry was “inactive”.

In the case of `CC(C)c1c(CN(C)C(C)Cc2ccccc2)n(C)n(-c2ccccc2)c1=O` (stereo not given), the B-score entry was “inactive”.

`Oc1cc2c(cc1CN1CCN(c3ccccc3)CC1)OCO2`: the B-score result is “inactive”.

In the case of `COc1ccc(Br)cc1CNCCc1cccc(Cl)c1`, the B-score entry is “inactive”.

On to `CCOC(=O)C1SC2(C(F)(F)C(F)F)CC1(O)c1c(c(OC)c3occc3c1OC)O2` (stereo not given), for which the B-score was -10.9 (active).

In the case of `CCCCC(=O)N/N=C/c1c(O)n(CC)c(=S)n(CC)c1=O`, the B-score result is “inactive”.

Turning to `CCN1CCN(Cc2cc(OC)c3c(c2)OCO3)CC1`, the B-score result was “inactive”.

For `CCCCn1c(O)c(C(CC)=NCc2ccco2)c(=O)[nH]c1=O`, the B-score result is “inactive”.

For `COc1ccccc1C1=NCc2nnc(CSC)n2-c2ccc(Cl)cc21`, the B-score is -9.71 (active).

On to `CC12CN3CC(C)(CN(C1)C3c1cccs1)C2` (stereo not given), for which the B-score entry is “inactive”.

As to `CNCC(O)c1cc(F)c(OCc2ccccc2)c(OCc2ccccc2)c1F` (stereo not given), the B-score result is “inactive”.

On to `Cc1cc(C(=O)OCC(=O)Nc2c(F)cccc2F)c(C)n1C1CC1`, for which the B-score result was “inactive”.
